Assay outcomes deposited in PubChem BioAssay by National Center for Advancing Translational Sciences (NCATS).
G9a inh: blocks human histone lysine methyltransferase G9a; Q96KQ7; G9a H3K9 monomethylation, AlphaScreen, 2 h; Potency, µM (titrated, usually from 102 µM), inactives show at the highest dose activity, negative = inhibition, hits mostly inhibitors; 8.8% of 350,000 active; AID 504332; note: % is set by controls: 0 for no effect and ±100 for the full control effect; nearly all actives have a fitted effect of over 75% in size
Target sequence (Q96KQ7 913-1193 limits assumed): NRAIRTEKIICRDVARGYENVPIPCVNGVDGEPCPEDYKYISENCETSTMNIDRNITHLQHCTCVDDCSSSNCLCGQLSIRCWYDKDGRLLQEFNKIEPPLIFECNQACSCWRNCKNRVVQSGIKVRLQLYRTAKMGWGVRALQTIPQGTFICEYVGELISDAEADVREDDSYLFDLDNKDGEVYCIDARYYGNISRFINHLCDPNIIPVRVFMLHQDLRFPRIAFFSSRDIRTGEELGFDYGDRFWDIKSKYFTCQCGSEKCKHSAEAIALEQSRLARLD
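AlphaScreen read-out: biotin-H3K9 peptide (500 nM) methylation by 20 nM enzyme with 20 uM SAM, 2 h at room temperature after 15 min compound preincubation; anti-monomethyl H3K9 antibody plus donor/acceptor beads, 10 min dark.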
Sfp PPTase inh: blocks B. subtilis Sfp PPTase activity | 3.5% of 310,000 active | Potency, µM, without a hit: largest response in the series, negative = inhibition, actives largely listed as inhibitors | Biochemical Sfp PPTase activity, qHTS | Q9F4F7 | AID 1490;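 note: the enzyme is Sfp with the accession as filed and its product quenches rhodamine fluorescence; 0% = enzyme reaction without inhibitor and -100% = no enzyme wells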
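After 15 min at room temperature with compound, 15 nM Sfp received 5 uM rhodamine-CoA plus 12.5 uM BHQ-2-ybbR (50 mM Hepes pH 7.6, 10 mM MgCl2). Rate came from the fluorescence difference over 30 min, ex 525/em 598 nm.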
BAZ2B block: inhibitors of human BAZ2B bromodomain. Q9UIF8. AlphaScreen BAZ2B-H3K14Ac peptide displacement. Potency, µM (series often up to 114 µM), inactives show at the highest dose activity change, negative = inhibition, most hits filed as inhibitors. 4.4% of 360,000 active; note: % is set by controls: 0 for no effect and ±100 for the full control effect; nearly all actives have a fitted effect of over 60% in size
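BAZ2B (50 nM) with biotin-H3(5-23)K14Ac peptide (50 nM) in PBS pH 7.4, 0.01% Tween-20, preformed 30 min, then compound 30 min at room temperature; top concentration 110uM. AlphaScreen streptavidin donor/nickel chelate acceptor beads (10 ug/mL final), 20 min dark, signal read.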
JMJD2A Tudor: blocks the human JMJD2A Tudor domain; O75164; AlphaScreen JMJD2A-Tudor / H3K4me3 peptide binding; Potency, µM (titrated, usually from 114 µM), for the others: top-dose activity change, negative = inhibition, usual class: inhibitors; 4.4% of 390,000 active; AID 504339; note: % is set by controls: 0 for no effect and ±100 for the full control effect; nearly all actives have a fitted effect of over 50% in size
PLK1 PBD block: PLK1 (human) polo-box domain binding inhibition; Plk1 PBD binding of FITC phosphopeptide, fluorescence polarization; 2.8% of 360,000 active; P53350; Potency, µM, for inactives: max response, negative = inhibition, usual class: inhibitors; note: series mostly up to about 57 µM; % is set by controls: 0 for no effect and ±100 for the full control effect; nearly all actives have a fitted effect of over 65% in size
HP1b chromo inh: blocks HP1-beta chromodomain binding to methylated histone tails | P83916 | AlphaScreen HP1-beta / biotin-H3K9me3 peptide binding | Potency, µM (top dose mostly 114 µM), without a hit: at the top dose activity change, negative = inhibition, most hits filed as inhibitors | 0.56% of 390,000 active | AID 540317; note: nearly all actives have a fitted effect of over 70% in size
Target sequence (P83916 whole entry, looked up): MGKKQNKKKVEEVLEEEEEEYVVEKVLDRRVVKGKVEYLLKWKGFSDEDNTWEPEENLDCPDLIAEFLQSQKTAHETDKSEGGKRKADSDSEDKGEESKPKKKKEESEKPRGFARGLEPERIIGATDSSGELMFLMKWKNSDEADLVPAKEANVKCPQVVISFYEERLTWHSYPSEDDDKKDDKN
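Compound inhibition of the preformed complex between 50 nM HP1-beta and 50 nM biotinylated H3K9me3 peptide was read by AlphaScreen. Buffer was PBS pH 7.4 with 0.01% Tween-20. Incubations ran 30 min at room temperature, with 10 ug/mL donor/acceptor beads.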
Active calls of the source: *; ? = inconclusive; nt = no result shown; ! = a repeat was not active; [ ] = remark or other dose. An excerpt weighted towards active compounds, which were near 12% of everything screened. Calls come from the whole dose curve; as a rule, active = well fitted curve in the direction sought with a large enough effect; inconclusive = small, poorly fitted or top-dose-only effect, or another doubt; inactive = no such curve, though single readings can be large; an effect the other way counts as inactive or inconclusive. Potency is the fitted concentration of half-maximal effect.

SMILES	G9a inh	Sfp PPTase inh	BAZ2B block	JMJD2A Tudor	PLK1 PBD block	HP1b chromo inh
CC1=C(C(=O)N2CCN(c3cccc(C)c3C)CC2)C2(CCCCC2)OC1=O	4.6%[59 µM]	nt	79.4µM*	-20.2%	nt	21.4%
Clc1ccc2nc(CN3CCCCCC3)cn2c1	3.1%[0.0925 µM]	-4.2%	?	89.1µM*	-3.8%	34.0%
COc1cccc(CC2(CO)CCCN(Cc3sc(N4CCCC4)nc3Cl)C2)c1 (stereo not given)	nt	-4.8%	-25.3%	?	?	-27.8%
CCOc1ccc(CCNC(=O)C2CCCN(c3nnc(C)c4c(C)n(-c5ccccc5)nc34)C2)cc1 (stereo not given)	-0.4%[59 µM]	nt	-16.5%	-27.2%	nt	34.8%
O=C(CN(Cc1ccccc1)C(=O)CNS(=O)(=O)c1ccccc1)NCc1ccco1	-11.4%	10.5%	-3.9%	79.4µM*	-29.9%	-1.0%
Cc1ccc(NC(=O)C2CCN(S(=O)(=O)c3cnc[nH]3)CC2)cc1C	2.1%	2.0%	-5.4%	-12.3%	-8.8%	10.5%
O=C(NCc1ccc(Cl)nc1)c1ccc2nc([C@@H]3O[C@H](CO)[C@H](O)[C@H](O)[C@H]3O)[nH]c2c1	nt	nt	nt	nt	-13.3%	nt
CCC(=O)Nc1sc(Cc2ccc3c(c2)OCO3)c(C)c1C(N)=O	10µM*	39.8µM*	-31.6%	-23.1%	21.2µM*	-31.6%
CCc1nnc(NS(=O)(=O)c2ccc(N/C=C\C(=O)c3cccc4ccccc34)cc2)s1	?	-5.7%	?	?	?	?
O=C(NNc1ccc([N+](=O)[O-])cc1)c1ccccc1Cl	?	-26.6%	-3.6%	-19.0%	-14.7%	16.8%
COC(=O)c1cc(CNC(=O)c2ccc(S(=O)(=O)N(C)c3ccccc3)cc2)ccc1OC	20.3%[2.33 µM]	nt	1.5%	-22.9%	-7.4%	8.7%
CCCNC(=S)NNC(=O)c1cc(-c2cccnc2)nc2ccccc12	-5.7%[0.501 µM]	13.0%	-4.7%	-19.1%	-3.4%	43.6%
CCCSc1nc2c(c(=O)[nH]c(=O)n2C)n1CC(O)COc1ccccc1 (stereo not given)	50.1µM*	-3.6%	2.1%	-8.7%	-29.6%	-2.7%
C/C(=N\N=C(/N)SC1CC(=O)N(c2ccc(Cl)cc2)C1=O)c1cccs1 (stereo not given)	39.8µM*	13.0%	?	?	-14.6%	14.0%
COc1ccc(S(=O)(=O)N/N=C(/C)c2ccncc2)cc1	7.08µM*	1.1%	0.4%	-9.1%	-18.8%	58.7%
CCN(CC)c1ccc2c(c1)oc(=O)c1c(Cl)cc(=O)oc12	30.5%[12.7 µM]	-6.9%	9.9%	16.7%	-7.5%	34.9%
COC(=O)C1=C(C)N(Cc2cccnc2)C(=O)/C1=C\c1sccc1C	nt	-22.0%	35.5µM*	44.7µM*	-3.0%	35.5µM*
Cc1cccc(N2CCN(C(=O)C3CCC(=O)N(C4CC4)C3)CC2)c1C (stereo not given)	-10.5%	6.8%	-4.5%	?	7.52µM*	21.8%
Cc1ccc(Cl)cc1N1CCN(CC(O)COC(C)C)CC1 (stereo not given)	nt	2.9%	1.6%	-9.4%	-3.4%	41.1%
COC(=O)Cc1c(C)c2c(OCc3nn[nH]n3)cc(C)cc2oc1=O	44.7µM*	8.2%	-7.1%	-30.2%	-3.1%	24.3%
CC(C)C[C@@H](CNCC(=O)[C@H](CC(C)C)NC(=O)c1[nH]cnc1C(=O)N[C@@H](C)CN)NC(=O)c1nc[nH]c1C(=O)N[C@@H](Cc1ccccc1)C(=O)O	nt	nt	nt	-29.5%	-6.3%	35.4%
C/C(=N\Nc1ccc(F)cc1F)c1cccs1	25.1µM*	10.7%	27.5%	nt	nt	nt
Clc1ccc(SCCOCCN2CCc3ccccc3C2)cc1	11.9%	3.8%	-9.0%	15.8%	5.2%	156.2%
Fc1ccc(CN2CCSCC2)cc1F	31.6µM*	-16.9%	?	3.98µM*	-3.0%	?
COC(=O)Cn1c(C)c(/C=C/c2cc[n+](C)cc2)c2ccccc21	39.8µM*	2.5%	?	?	50.8%	?
SMILES	G9a inh	Sfp PPTase inh	BAZ2B block	JMJD2A Tudor	PLK1 PBD block	HP1b chromo inh
COc1ccccc1NCC(O)COc1ccc(C(C)(C)C)cc1 (stereo not given)	7.94µM*	?	22.4µM*	2.82µM*	-3.6%	20µM*
NC(=O)[C@@H]1CCCNc2c(I)cc([N+](=O)[O-])cc2C(=O)N[C@@H](CO)C(=O)N[C@@H](Cc2ccc(O)cc2)C(=O)N1	44.7µM*	-4.2%	-34.5%	-25.9%	-5.5%	19.5%
Cc1ccc(C(=O)Nc2nc3c(s2)CCCC3)o1	56.2µM*	-9.8%	-34.5%	-33.1%	-9.5%	11.8%
O=C(NCCCN1CCN(c2ccccc2)CC1)c1ccc2nc(Cc3ccccc3)oc2c1	-40.8%[59 µM]	nt	?	?	nt	-0.9%[57 µM]
C=CCOC(=O)C1=C(C)NC(SCC(=O)Nc2ccc(C)c(Cl)c2)=C(C#N)C1c1ccco1 (stereo not given)	-13.6%	35.5µM*	7.6%	-18.0%	-7.4%	32.8%
O=C(Nc1ccccc1C(=O)N1CCCCC1)NC1CCCCC1	nt	-6.0%	0.6%	79.4µM*	21.2µM*	-3.4%
CCn1nc(C)c2c(-c3ccccc3)cc(=O)n(C(C)C(=O)Nc3ccc(OC)c(OC)c3)c21 (stereo not given)	9.8%[59 µM]	nt	-20.8%	-18.7%	nt	3.6%
Brc1ccc(C=Nc2ccc3c(c2)OCCOCCOCCO3)s1	29.1%[59 µM]	0.1%	1.0%	-9.8%	-8.5%	-1.1%
CCN(CCO)c1ccc(NC(=S)Nc2cccc(S(=O)(=O)N(C)C)c2)cc1	?	50.1µM*	?	-9.0%[11.4 µM]	26.7µM*	-17.9%
N#CC1=C(N)C2=CCCC[C@H]2[C@H](c2ccccc2)C1(C#N)C#N	?	-8.8%	-30.1%	-31.1%	-26.6%	35.9%
COCCCN1C(=O)c2ccc(C(=O)OCC(=O)N3CCN(c4ccccc4)CC3)cc2C1=O	?	nt	5.4%	-21.0%	-4.9%	-7.7%
O=S(=O)(c1ccccc1)c1nc(-c2cccs2)oc1SCc1ccccc1F	?	nt	3.4%	-1.0%	nt	60.9%
COc1ccc(C(=O)Oc2cc(C(=S)N3CCOCC3)ccc2OC)cc1	31.6µM*	-4.6%	-24.9%	?	-24.4%	-25.4%
CCn1c(SCC(=O)Nc2oc(-c3ccccc3)c(-c3ccccc3)c2C#N)nnc1-c1ccncc1	7.94µM*	-7.1%	?	?	?	-18.3%
CO[C@H]1COC(=O)CCC[C@H](C)[C@@H](OC)COC(=O)C/C=C\[C@@H]1C	nt	20.5%	nt	nt	nt	nt
C/C(=N\NC(=O)c1ccc(OC2OCCOC2Oc2ccc(C(=O)N/N=C(\C)c3ccncc3)cc2)cc1)c1ccncc1 (stereo not given)	12.6µM*	-26.1%	-16.2%	-32.7%	2.9%	-24.4%
O=C(NNc1ccc(C(F)(F)F)cc1[N+](=O)[O-])c1ccc(NS(=O)(=O)c2ccc(F)cc2)cc1	25.1µM*	6.7%	10µM*	22.4µM*	-23.2%	?
COc1ccc(C2=C/C(=C\c3ccc(OC(C)=O)cc3)C(=O)O2)cc1	-13.0%[59 µM]	-5.4%	-8.9%	3.4%	-9.7%	74.6%
Oc1c(Br)cc(/C=N/n2c(-c3ccccc3)n[nH]c2=S)c(Br)c1O	1.78µM*	-16.5%	1.78µM*	nt	nt	nt
Cn1nc(C(=O)NCCc2ccc(S(N)(=O)=O)cc2)c2ccccc2c1=O	-0.3%	18.9%	-1.1%	7.8%	3.1%	33.9%
CCN(CC)CCOc1ccc(Cc2ccccc2)cc1	7.5%[59 µM]	79.4µM*!	nt	nt	nt	nt
COC(=O)C1=C(C)N(Cc2ccccc2)C(=NCc2ccco2)N[C@H]1c1cccc(F)c1	nt	nt	nt	?	3.6%	19.7%
